This passage reports growth results from PubChem BioAssay (NCI).

The structures appear in SMILES notation. Compounds without any hit were thinned out: in the full panel of roughly 83,000, 20% have a hit.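 Single-dose data. Exposure time 48 hours. Values below 10 considered active.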 Unmarked numbers belong to inactive results. Active and inactive are the calls of the source.

Experiment in all cases: NCI-60 one-dose screen, 48 h (100 = growth as untreated, 0 = no growth, -100 = all killed)
Conditions in all cases: 10 µM unless noted

Assay [1] deals with NCI-H23 lung.
Assay [2] has as its system NCI-H226 lung.
The test system of assay [3] is NCI-H322M lung.
For assay [4], the system named is HOP-62 NSCLC.
Assay [5] has as its system NCI-H460 lung.
For assay [6], the system named is HOP-92 NSCLC.
Assay [7] relates to NCI-H522 lung.
In assay [8] the test system is A549/ATCC NSCLC.
The subject of assay [9] is 786-0 renal.
In assay [10] the test system is COLO 205 colon.
Assay [11] has as its system DU-145 prostate.
In assay [12] the test system is K-562 leukemia.
The test system of assay [13] is MALME-3M melanoma.
Assay [14] has as its system MDA-MB-231 breast.
Assay [15] deals with RXF 393 renal.
Assay [16] has as its system SF-268 CNS.
Assay [17] has as its system SF-295 CNS.
For assay [18], the system named is SF-539 CNS.
For assay [19], the system named is UACC-257 melanoma.
The test system of assay [20] is M14 melanoma.

With `COc1cccc(NC(=O)Nc2ccc(Oc3ncnc4[nH]c(C)c(C)c34)cc2)c1`, the growth in [1] was 70.7%; in [2] it was 105%; in assay [3], 105%; in assay [4], 97.5%; in [5] it was 61.3%; in assay [6] it was 110%. The growth is 57.8% in assay [7]; 79.7% in assay [8]; 109% in assay [9]; 102% in assay [10]; 91.9% in assay [11]; 83.7% in assay [12]. For the same molecule, the growth was 114% in assay [13]; 97.1% in assay [14]; 109% in [15]; 81.3% in assay [16]; 91.7% in assay [17]; 64.6% in assay [18]. For the same molecule, the values for the growth in assay [19] and in assay [20] were 97.7% and 100%, respectively.

With `C=CCn1c(SCC(=O)Nc2ccc(C(=O)/C=C/c3cc(OC)c(OC)c(OC)c3)cc2)nnc1-c1ccccc1`, the growth in assay [1] is 93%; in assay [2], 88.5%; in assay [3], 104%; in [4], 117%; in assay [5], 89.8%; in assay [6] it was 150%. Further, the growth in assay [7] is 82.8%; in assay [8], 85.1%; in [9], 93.1%; in [10] it was 101%; in assay [11], 76.7%; in [12], 48.9%. For the same molecule, the growth was 91% in assay [13]; 98.9% in assay [14]; 97.8% in assay [15]; 93.5% in assay [16]; 92.6% in [17]; 96.2% in assay [18]. The values for the growth in assay [19] and in assay [20] were 81.4% and 86.9%, respectively.

As to `O=C(N/N=C/C[C@@H]1[C@@H](/C=C/[C@@H](O)COc2cccc(Cl)c2)[C@H](O)C[C@@H]1O)c1ccncc1`, the growth in [1] was 98.2%; in [2] it was 89.3%; in assay [3] it was 101%; in assay [4] it was 79.4%; in assay [5], 102%; in [6] it was 93.7%. Further, the growth in assay [7] was 69.9%; in assay [8], 89%; in assay [9], 105%; in assay [10] it was 113%; in [11], 108%; in [12], 95.9%. Besides, the growth in assay [13] was 98.1%; in assay [14], 101%; in [15], 105%; in assay [16] it was 103%; in assay [17], 99.5%; in assay [18], 104%. Further, the growth in [19] is 77.5%; in [20], 99.6%.

As for `Cc1cc(Nc2nc(SCc3ccc(C(=O)Nc4ccc(F)cc4N)cc3)nn3cccc23)n[nH]1`, the growth in [1] was 42.8%; in [2], 51.6%; in assay [3], 52.8%; in assay [4] it was 23.4%; in assay [5] it was 9.98% (active); in [6], 53.6%. Moreover, the growth in assay [7] was -14.8% (active); in assay [8] it was 30.8%; in assay [9], 44.1%; in [10], -39.9% (active); in assay [11], 20.1%; in assay [12], 7.36% (active). Besides, the growth in assay [13] was 53.7%; in assay [14] it was 22.8%; in [15], 23.5%; in assay [16] it was 28.2%; in assay [17], 18%; in [18] it was 8.82% (active). For the same molecule, the results for the growth in assay [19] and in assay [20] were 67.6% and 38.9%, respectively.

For the molecule `Oc1ccc(CNNc2ccnc3c(O)cccc23)c2cccnc12`, the growth is 31.6% in assay [1]; 86.7% in assay [2]; 47.8% in assay [3]; 25.2% in assay [4]; 12.3% in assay [5]; 54.3% in assay [6]. For the same molecule, the growth in assay [7] was 13%; in assay [8], 26.5%; in assay [9], 39%; in assay [10], 64.8%; in assay [11], 43.4%; in assay [12], 9.71% (active). The growth in assay [13] was 66.7%; in assay [14], 37.4%; in [15], 59.6%; in [16] it was 37.6%; in assay [17], 17.7%; in assay [18], 32.2%. The results for the growth in assay [19] and in assay [20] were 38.3% and 30.9%, respectively.

With `COC(=O)/C=C1\SC(=Nc2ccc(F)cc2)N(CCc2c[nH]c3ccccc23)C1=O`, the growth in assay [1] is 85.3%; in assay [2], 91.2%; in assay [3], 101%; in assay [4], 104%; in assay [5] it was 104%; in [6] it was 106%. The growth in assay [7] was 68.3%; in assay [8], 79%; in assay [9], 104%; in assay [10], 126%; in [11] it was 102%; in assay [12], 88%. The growth in assay [13] was 99.9%; in assay [14], 96.9%; in assay [15] it was 110%; in assay [16], 104%; in assay [17], 97.7%; in assay [18], 109%. The growth in assay [19] was 72.4%; in assay [20] it was 102%.

`CCSc1nc(Cl)c(C#N)c(-c2ccc(F)cc2)n1`: the growth in [1] was 95.6%; in assay [2], 94.3%; in assay [3], 92%; in assay [4], 106%; in assay [5], 103%; in assay [6], 99%. For the same molecule, the growth in assay [7] was 92.8%; in assay [8], 87.3%; in assay [9] it was 98.9%; in assay [10], 106%; in [11], 104%; in assay [12], 37.7%. For the same molecule, the growth in assay [13] is 106%; in [14] it was 105%; in assay [15], 103%; in [16], 94.9%; in [17], 97.7%; in [18], 92.7%. For the same molecule, the growth in assay [19] was 93.8%; in [20] it was 82.3%.
